Data from PubChem BioAssay (NCATS).
Records with an inconclusive call do not appear. Where a call stands in place of a potency, no number is given. Active and inactive are the calls of the source. Calls follow the shape of the dose curve; as a rule, active = well fitted inhibition curve with a large enough effect; inconclusive = small, poorly fitted or top-dose-only effect; inactive = flat fitted curve, though single readings scatter.

These compounds were tested on ATS189 (assay: qHTS profiling for inhibitors of Plasmodium falciparum proliferation (AID 504749; also: nearly all actives have a fitted effect of over 60% in size)). Conditions: P. falciparum in erythrocytes, SYBR Green DNA, 72 h; series mostly up to 28.7 µM.
Summary of the method: (§1)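 SYBR Green fluorescence of parasite DNA, read after lysis and overnight dark incubation, measured growth over 72 h in erythrocyte culture at 0.3% parasitemia and 2.5% hematocrit. Data normalised to DMSO and 0.29 uM artemisinin, with plate-drift correction.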
Potency is read from the fitted curve at half-maximal effect.

Row | SMILES | Potency
1 | Cc1cc(C)cc(C(=O)OC2CC3CCC(C2)N3C)c1 (stereo unspecified) | inactive
2 | CCCN1CCCC2Cc3nc(N)ncc3CC21 (stereo unspecified) | inactive
3 | COc1ccc2c3c1O[C@H]1[C@@H](O)C=C[C@H]4C(C2)NCCC341 (stereo partly specified) | inactive
4 | CCCCCC(O)C1C(=O)OC(C)C(O)\C=C/C=C\C=C/C=C\C=C(\C)C(O)C(O)C(O)CC(O)CC(O)CC(O)CC(O)CC1O (stereo unspecified) | inactive
5 | CCCCCc1cc(O)c2c(c1)OC(C)(C)C1CC=C(C)CC21 (stereo unspecified) | 3.16 µM (active)

The compounds below were run on ATS95 in the same assay as above. Conditions: P. falciparum in erythrocytes, SYBR Green DNA, 72 h; series mostly up to 28.7 µM.
Summary of the method: as §1

Row | SMILES | Potency
6 | C[C@H](N)Cc1ccccc1 | inactive
7 | C[C@]12C=CC(=O)C=C1CC[C@@H]1C2CC[C@]2(C)OC(=O)CCC12 (stereo partly specified) | inactive
8 | OCC(O)[C@H]1O[C@@H]2O[C@H](C(Cl)(Cl)Cl)O[C@@H]2[C@H]1O (stereo partly specified) | inactive
9 | CC1(C)[C@@H](C=C(Cl)Cl)[C@@H]1C(=O)OCc1c(F)c(F)cc(F)c1F | inactive
10 | CC1(C)S[C@@H]2[C@H](N)C(=O)N2C1C(=O)O (stereo partly specified) | inactive
11 | C=C1Nc2ccccc2C(=O)N1c1ccccc1C | inactive
12 | CC1OC(O[C@H]2C[C@@H](O)[C@]3(CO)[C@@H]4C(CC[C@]3(O)C2)[C@@]2(O)CC[C@H](C3=CC(=O)OC3)[C@@]2(C)C[C@H]4O)C(O)C(O)C1O (stereo partly specified) | inactive
13 | O=[N+]([O-])OC1CO[C@H]2C(O[N+](=O)[O-])COC12 (stereo partly specified) | inactive
14 | CCOC(=O)/C=C(C)/C=C/CC(C)CCCC(C)C (stereo unspecified) | inactive
15 | [S]=[Sb][S][Sb]=[S] | inactive
16 | CN1C2CCC1C(C(=O)O)C(OC(=O)c1ccccc1)C2 (stereo unspecified) | inactive
17 | C[C@@H]1CC[C@H]2[C@@H](C)C(=O)O[C@@H]3OC4(C)CC[C@@H]1C32OO4 (stereo partly specified) | 0.0112 µM (active)
18 | Cc1ccc2c(c1)[C@@H]1CN(C)CC[C@H]1N2 | inactive
19 | Nc1nc(O)c(-c2ccccc2)o1 | inactive
20 | C=CC[N+]1(C)CCC23c4c5ccc(O)c4O[C@H]2C(=O)CC[C@@]3(O)C1C5 (stereo partly specified) | inactive
21 | OC[C@@H](O)[C@H]1O[C@@H]2OC(C(Cl)(Cl)Cl)O[C@H]2[C@H]1O (stereo partly specified) | inactive
22 | CCCCCCC(=O)O[C@H]1CC[C@H]2[C@@H]3CCC4CC(=O)C=C(C)[C@]4(C)[C@H]3CC[C@]12C (stereo partly specified) | inactive
23 | Cc1cc(C)cc(C(=O)OC2CC3CCC(C2)N3C)c1 (stereo unspecified) | inactive
24 | CCCN1CCCC2Cc3nc(N)ncc3CC21 (stereo unspecified) | inactive
25 | COc1ccc2c3c1O[C@H]1[C@@H](O)C=C[C@H]4C(C2)NCCC341 (stereo partly specified) | inactive
26 | CCCCCC(O)C1C(=O)OC(C)C(O)\C=C/C=C\C=C/C=C\C=C(\C)C(O)C(O)C(O)CC(O)CC(O)CC(O)CC(O)CC1O (stereo unspecified) | inactive
27 | CCCCCc1cc(O)c2c(c1)OC(C)(C)C1CC=C(C)CC21 (stereo unspecified) | 3.16 µM (active)

The compounds below were run on C2A in the same assay as above. Conditions: P. falciparum in erythrocytes, SYBR Green DNA, 72 h; series mostly up to 28.7 µM.
Summary of the method: as §1

Row | SMILES | Potency
28 | C[C@H](N)Cc1ccccc1 | inactive
29 | C[C@]12C=CC(=O)C=C1CC[C@@H]1C2CC[C@]2(C)OC(=O)CCC12 (stereo partly specified) | inactive
30 | OCC(O)[C@H]1O[C@@H]2O[C@H](C(Cl)(Cl)Cl)O[C@@H]2[C@H]1O (stereo partly specified) | inactive
31 | CC1(C)[C@@H](C=C(Cl)Cl)[C@@H]1C(=O)OCc1c(F)c(F)cc(F)c1F | inactive
32 | CC1(C)S[C@@H]2[C@H](N)C(=O)N2C1C(=O)O (stereo partly specified) | inactive
33 | C=C1Nc2ccccc2C(=O)N1c1ccccc1C | inactive
34 | CC1OC(O[C@H]2C[C@@H](O)[C@]3(CO)[C@@H]4C(CC[C@]3(O)C2)[C@@]2(O)CC[C@H](C3=CC(=O)OC3)[C@@]2(C)C[C@H]4O)C(O)C(O)C1O (stereo partly specified) | inactive
35 | O=[N+]([O-])OC1CO[C@H]2C(O[N+](=O)[O-])COC12 (stereo partly specified) | inactive
36 | CCOC(=O)/C=C(C)/C=C/CC(C)CCCC(C)C (stereo unspecified) | inactive
37 | [S]=[Sb][S][Sb]=[S] | inactive
38 | CN1C2CCC1C(C(=O)O)C(OC(=O)c1ccccc1)C2 (stereo unspecified) | inactive
39 | C[C@@H]1CC[C@H]2[C@@H](C)C(=O)O[C@@H]3OC4(C)CC[C@@H]1C32OO4 (stereo partly specified) | 0.0112 µM (active)
40 | Cc1ccc2c(c1)[C@@H]1CN(C)CC[C@H]1N2 | inactive
41 | Nc1nc(O)c(-c2ccccc2)o1 | inactive
42 | C=CC[N+]1(C)CCC23c4c5ccc(O)c4O[C@H]2C(=O)CC[C@@]3(O)C1C5 (stereo partly specified) | inactive
43 | OC[C@@H](O)[C@H]1O[C@@H]2OC(C(Cl)(Cl)Cl)O[C@H]2[C@H]1O (stereo partly specified) | inactive
44 | CCCCCCC(=O)O[C@H]1CC[C@H]2[C@@H]3CCC4CC(=O)C=C(C)[C@]4(C)[C@H]3CC[C@]12C (stereo partly specified) | inactive
45 | Cc1cc(C)cc(C(=O)OC2CC3CCC(C2)N3C)c1 (stereo unspecified) | inactive
46 | CCCN1CCCC2Cc3nc(N)ncc3CC21 (stereo unspecified) | inactive
47 | COc1ccc2c3c1O[C@H]1[C@@H](O)C=C[C@H]4C(C2)NCCC341 (stereo partly specified) | inactive
48 | CCCCCC(O)C1C(=O)OC(C)C(O)\C=C/C=C\C=C/C=C\C=C(\C)C(O)C(O)C(O)CC(O)CC(O)CC(O)CC(O)CC1O (stereo unspecified) | inactive
49 | CCCCCc1cc(O)c2c(c1)OC(C)(C)C1CC=C(C)CC21 (stereo unspecified) | 10 µM (active)

The compounds below were run on CP185 in the same assay as above. Conditions: P. falciparum in erythrocytes, SYBR Green DNA, 72 h; series mostly up to 28.7 µM.
Summary of the method: as §1

Row | SMILES | Potency
50 | C[C@H](N)Cc1ccccc1 | inactive
51 | C[C@]12C=CC(=O)C=C1CC[C@@H]1C2CC[C@]2(C)OC(=O)CCC12 (stereo partly specified) | inactive
52 | OCC(O)[C@H]1O[C@@H]2O[C@H](C(Cl)(Cl)Cl)O[C@@H]2[C@H]1O (stereo partly specified) | inactive
53 | CC1(C)[C@@H](C=C(Cl)Cl)[C@@H]1C(=O)OCc1c(F)c(F)cc(F)c1F | inactive
54 | CC1(C)S[C@@H]2[C@H](N)C(=O)N2C1C(=O)O (stereo partly specified) | inactive
55 | C=C1Nc2ccccc2C(=O)N1c1ccccc1C | inactive
56 | CC1OC(O[C@H]2C[C@@H](O)[C@]3(CO)[C@@H]4C(CC[C@]3(O)C2)[C@@]2(O)CC[C@H](C3=CC(=O)OC3)[C@@]2(C)C[C@H]4O)C(O)C(O)C1O (stereo partly specified) | inactive
57 | O=[N+]([O-])OC1CO[C@H]2C(O[N+](=O)[O-])COC12 (stereo partly specified) | inactive
58 | CCOC(=O)/C=C(C)/C=C/CC(C)CCCC(C)C (stereo unspecified) | inactive
59 | [S]=[Sb][S][Sb]=[S] | inactive
60 | CN1C2CCC1C(C(=O)O)C(OC(=O)c1ccccc1)C2 (stereo unspecified) | inactive
61 | C[C@@H]1CC[C@H]2[C@@H](C)C(=O)O[C@@H]3OC4(C)CC[C@@H]1C32OO4 (stereo partly specified) | 0.0089 µM (active)
62 | Cc1ccc2c(c1)[C@@H]1CN(C)CC[C@H]1N2 | inactive
63 | Nc1nc(O)c(-c2ccccc2)o1 | inactive
64 | C=CC[N+]1(C)CCC23c4c5ccc(O)c4O[C@H]2C(=O)CC[C@@]3(O)C1C5 (stereo partly specified) | inactive
65 | OC[C@@H](O)[C@H]1O[C@@H]2OC(C(Cl)(Cl)Cl)O[C@H]2[C@H]1O (stereo partly specified) | inactive
66 | CCCCCCC(=O)O[C@H]1CC[C@H]2[C@@H]3CCC4CC(=O)C=C(C)[C@]4(C)[C@H]3CC[C@]12C (stereo partly specified) | inactive
67 | Cc1cc(C)cc(C(=O)OC2CC3CCC(C2)N3C)c1 (stereo unspecified) | inactive
68 | CCCN1CCCC2Cc3nc(N)ncc3CC21 (stereo unspecified) | inactive
69 | COc1ccc2c3c1O[C@H]1[C@@H](O)C=C[C@H]4C(C2)NCCC341 (stereo partly specified) | inactive
70 | CCCCCC(O)C1C(=O)OC(C)C(O)\C=C/C=C\C=C/C=C\C=C(\C)C(O)C(O)C(O)CC(O)CC(O)CC(O)CC(O)CC1O (stereo unspecified) | inactive
71 | CCCCCc1cc(O)c2c(c1)OC(C)(C)C1CC=C(C)CC21 (stereo unspecified) | 6.31 µM (active)
